# Assay results reported in PubChem BioAssay (EPA / NIEHS).
# Inconclusive results are not listed. Active and inactive are the calls of the source. The calls were made as follows, unless noted: active = hit-call score of the fitted dose curve at least 0.9, where 1 is the maximum; inconclusive = response in the unintended direction; inactive = score below 0.9.
# Assays:
# [1] = molecular target: human Retinoid X Receptor beta (RXRb), RXRB (gene 6257) (UniProt P28702); assay: ATG_RXRb_TRANS: Attagene TRANS-FACTORIAL HepG2 Assay for human Retinoid X Receptor beta (RXRb) (AID 2283013)
# human Retinoid X Receptor beta (RXRb), RXRB (gene 6257), sequence (P28702 whole entry, looked up, the tested form may be a part): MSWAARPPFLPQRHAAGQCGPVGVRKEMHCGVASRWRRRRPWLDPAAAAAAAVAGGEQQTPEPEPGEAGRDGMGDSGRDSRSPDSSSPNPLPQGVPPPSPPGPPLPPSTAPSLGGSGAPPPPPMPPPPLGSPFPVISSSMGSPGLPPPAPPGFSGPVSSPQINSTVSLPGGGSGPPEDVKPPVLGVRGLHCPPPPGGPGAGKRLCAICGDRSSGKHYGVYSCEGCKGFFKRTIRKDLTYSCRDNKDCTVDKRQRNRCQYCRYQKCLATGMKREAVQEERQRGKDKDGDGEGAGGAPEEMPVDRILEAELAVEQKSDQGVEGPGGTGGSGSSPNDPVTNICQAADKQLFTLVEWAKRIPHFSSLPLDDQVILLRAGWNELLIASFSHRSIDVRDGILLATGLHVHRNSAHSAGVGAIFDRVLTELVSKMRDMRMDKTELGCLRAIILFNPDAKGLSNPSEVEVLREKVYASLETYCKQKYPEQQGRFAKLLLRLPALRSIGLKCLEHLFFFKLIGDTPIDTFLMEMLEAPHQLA
# In short: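 HepG2 cells transiently transfected with multiplexed reporter units driven by GAL4-UAS and exogenous chimeric NR-Gal4 proteins; treated 24 h. Reporter mRNA measured by RT-PCR, 6-FAM labelling and capillary electrophoresis; gain-of-signal fitted versus DMSO baseline.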
# [2] = molecular target: Estrogen receptor beta (Homo sapiens) (UniProt Q92731); assay: OT_ER_ERbERb_0480: Odyssey Thera (OT) 8-hour HEK293T Protein-Complementation Assay for Estrogen Receptor-beta/-beta Homodimer (AID 2283357);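 also: active means signal gain over DMSO baseline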
# Estrogen receptor beta (Homo sapiens), sequence (Q92731 whole entry, looked up, the tested form may be a part): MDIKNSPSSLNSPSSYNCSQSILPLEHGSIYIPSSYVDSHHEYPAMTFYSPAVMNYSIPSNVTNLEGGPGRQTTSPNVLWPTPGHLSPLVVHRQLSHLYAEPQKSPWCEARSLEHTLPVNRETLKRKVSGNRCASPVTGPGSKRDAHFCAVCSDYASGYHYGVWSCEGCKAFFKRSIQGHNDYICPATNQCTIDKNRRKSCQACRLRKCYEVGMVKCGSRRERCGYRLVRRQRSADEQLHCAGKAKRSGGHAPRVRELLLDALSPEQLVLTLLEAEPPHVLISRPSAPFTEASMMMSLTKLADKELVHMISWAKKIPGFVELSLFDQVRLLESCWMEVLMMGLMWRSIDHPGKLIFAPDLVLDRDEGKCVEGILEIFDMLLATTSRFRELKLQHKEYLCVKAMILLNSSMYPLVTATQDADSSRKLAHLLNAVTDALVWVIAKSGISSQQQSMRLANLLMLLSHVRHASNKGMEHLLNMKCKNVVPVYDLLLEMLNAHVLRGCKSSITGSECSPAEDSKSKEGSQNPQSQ
# In short: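 Fluorescence intensity, nuclear for agonists and nuclear plus cytoplasmic for antagonists, was quantified by laser scanning cytometry versus vehicle after 8 h treatment. The cells were HEK293T stably carrying ER beta LBD fragment-complementation partners.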
# [3] = molecular target: Retinoic acid receptor RXR-alpha (Homo sapiens) (UniProt P19793); assay: OT_NURR1_NURR1RXRa_1440: Odyssey Thera (OT) 24-hour HEK293T Protein Complementation Assay for Nurr1/retinoid X receptor (RXR) (AID 2283386)
# Retinoic acid receptor RXR-alpha (Homo sapiens), sequence (P19793 whole entry, looked up, the tested form may be a part): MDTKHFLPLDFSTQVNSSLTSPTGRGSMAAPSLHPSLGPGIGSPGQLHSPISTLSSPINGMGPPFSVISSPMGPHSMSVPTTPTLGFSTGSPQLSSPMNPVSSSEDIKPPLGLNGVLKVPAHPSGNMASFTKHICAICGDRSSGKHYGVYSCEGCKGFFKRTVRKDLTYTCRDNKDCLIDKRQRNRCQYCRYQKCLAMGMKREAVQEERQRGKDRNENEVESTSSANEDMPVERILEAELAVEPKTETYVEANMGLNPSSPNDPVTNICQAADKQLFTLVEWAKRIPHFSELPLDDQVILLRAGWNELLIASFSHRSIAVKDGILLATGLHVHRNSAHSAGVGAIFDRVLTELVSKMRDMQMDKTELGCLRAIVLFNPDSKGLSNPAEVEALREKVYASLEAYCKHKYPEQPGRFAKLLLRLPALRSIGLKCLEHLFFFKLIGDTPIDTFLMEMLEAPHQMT
# In short: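 HEK293T cells were dosed with compound and read 24 h later by fluorescence intensity in a protein-fragment complementation format, where Nurr1–RXRα interaction reconstitutes a split reporter. Activity was fitted as gain of signal relative to DMSO baseline.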
# [4] = ACEA_AR_antagonist_AUC_viability: ACEA Biosciences xCELLigence Real-Time Cell Analysis on Androgen Receptor Antagonism for Viability (AID 2283776);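 also: area under impedance growth curve at 80 h after dosing as viability; hits lower the growth signal relative to DMSO meaning cytotoxicity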
# In short: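 22Rv1 human prostate cancer cells were seeded on electrode plates, monitored overnight, then exposed to eight 1:4 dilutions from 100 uM final. Impedance-based growth kinetics at 80 h gave an AUC viability endpoint normalized to DMSO.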
# [5] = molecular target: Estrogen-related receptor gamma (Homo sapiens) (UniProt P62508); assay: ATG_ERRg_TRANS: Attagene TRANS-FACTORIAL HepG2 Assay for human Estrogen-Related Receptor gamma (ERRg) (AID 2282977); settings: HepG2 Attagene TRANS reporter, ERRg transactivation;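 also: hits increase reporter signal over DMSO so potencies reflect activators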
# Estrogen-related receptor gamma (Homo sapiens), sequence (P62508 whole entry, looked up, the tested form may be a part): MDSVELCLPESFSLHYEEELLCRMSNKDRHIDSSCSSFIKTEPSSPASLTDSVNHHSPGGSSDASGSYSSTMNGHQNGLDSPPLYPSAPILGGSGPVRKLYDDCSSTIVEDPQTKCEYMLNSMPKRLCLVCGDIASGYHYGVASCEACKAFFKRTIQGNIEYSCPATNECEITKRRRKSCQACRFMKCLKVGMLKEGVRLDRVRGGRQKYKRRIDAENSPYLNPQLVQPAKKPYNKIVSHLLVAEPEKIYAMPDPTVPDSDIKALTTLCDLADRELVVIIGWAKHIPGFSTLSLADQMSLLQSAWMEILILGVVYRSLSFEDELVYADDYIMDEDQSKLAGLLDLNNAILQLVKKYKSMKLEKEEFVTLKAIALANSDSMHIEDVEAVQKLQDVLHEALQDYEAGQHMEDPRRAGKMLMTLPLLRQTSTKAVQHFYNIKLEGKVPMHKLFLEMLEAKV
# In short: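 HepG2 cells transiently transfected with multiplexed GAL4-UAS reporter units and chimeric NR-Gal4 constructs were exposed to test chemicals for 24 h. Reporter mRNA was measured by RT-PCR, 6-FAM primer extension, HpaI digestion and capillary electrophoresis; gain-of-signal versus DMSO.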
# [6] = BSK_3C_TissueFactor: BioMAP Diversity Plus: 3C Assay for Tissue Factor Biomarker Activity (AID 2282997; active = hit-call score of the fitted dose curve at least 0.9, where 1 is the maximum; inactive = score below 0.9); settings: BioMAP 3C HUVEC, tissue factor biomarker readout; actives raise or lower the signal
# In short: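 Human vascular primary cells (umbilical vein endothelium) received test chemical; Tissue Factor was determined by ELISA at 24 h, and both gain and loss of signal versus DMSO were fitted.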
# [7] = BSK_3C_uPAR: BioMAP Diversity Plus: 3C Assay for Urokinase-type plasminogen activator receptor (uPAR) Biomarker Activity (AID 2282998; active = hit-call score of the fitted dose curve at least 0.9, where 1 is the maximum; inactive = score below 0.9); settings: BioMAP 3C HUVEC, uPAR biomarker ELISA; actives raise or lower the signal
# In short: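 Readout: ELISA for surface uPAR. System: human umbilical vein endothelial primary cells, 24 h after chemical exposure. Analysis: bidirectional fit, DMSO baseline.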
# [8] = BSK_3C_VCAM1: BioMAP Diversity Plus: 3C Assay for Vascular cell adhesion molecule 1 (VCAM1) Biomarker Activity (AID 2282999; active = hit-call score of the fitted dose curve at least 0.9, where 1 is the maximum; inactive = score below 0.9); settings: BioMAP 3C HUVEC, VCAM1 ELISA, cytokine-stimulated; actives raise or lower the signal
# In short: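 Human umbilical vein endothelial cells (3C system), biomarker read by ELISA 24 h after dosing; bidirectional fit against DMSO baseline. Cytotoxicity tracked by SRB total-protein staining in parallel cultures at biomarker time.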
# [9] = BSK_4H_Eotaxin3: BioMAP Diversity Plus: 4H Assay for Eotaxin 3 Biomarker Activity (AID 2283000; active = hit-call score of the fitted dose curve at least 0.9, where 1 is the maximum; inactive = score below 0.9;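 as to outcome: CCL26 protein level quantified by ELISA in parallel with SRB cytotoxicity check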); settings: primary human endothelial cells (HUVEC); actives raise or lower the signal
# In short: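 Readout is Eotaxin-3 (CCL26) level by ELISA in primary human umbilical vein endothelial cells harvested 24 h after chemical exposure; activity fitted in both directions against DMSO control.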
# [10] = read-out: Intercellular Adhesion Molecule 1 (ICAM1), ICAM1 (gene 3383); assay: BSK_3C_ICAM1: BioMAP Diversity Plus: 3C Assay for Intercellular Adhesion Molecule 1 (ICAM1) Biomarker Activity (AID 2283003; active = hit-call score of the fitted dose curve at least 0.9, where 1 is the maximum; inactive = score below 0.9); settings: primary human endothelial cells (HUVEC); actives raise or lower the signal
# In short: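 Primary human umbilical vein endothelial cells in the BioMAP 3C system were exposed to chemicals for 24 h, then ICAM-1 was quantified by ELISA. Activity was fitted bidirectionally against the DMSO negative control baseline.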
# [11] = BSK_3C_Proliferation: Cell Proliferation Assessment in the BioMAP Diversity Plus: 3C Assay (AID 2283006; active = hit-call score of the fitted dose curve at least 0.9, where 1 is the maximum; inactive = score below 0.9;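 as to AC50: potency may reflect either rise or fall in cell number versus DMSO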); settings: primary human endothelial cells (HUVEC)
# In short: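 Human umbilical vein endothelial cells were grown sub-confluent and exposed to chemical for 48 h, then fixed with 10% TCA and stained with 0.1% sulforhodamine B; absorbance at 560 nm gave relative cell number, fitted bidirectionally against DMSO baseline.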
# [12] = read-out: E-selectin (Homo sapiens) (UniProt P16581); assay: BSK_3C_Eselectin: BioMAP Diversity Plus: 3C Assay for Eselectin Biomarker Activity (AID 2283015; active = hit-call score of the fitted dose curve at least 0.9, where 1 is the maximum; inactive = score below 0.9;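 as to outcome: cell surface E-selectin protein quantified by ELISA 24 h after dosing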); settings: primary human endothelial cells (HUVEC); actives raise or lower the signal
# In short: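 HUVEC, 3C stimulation; compound exposure 24 h; E-selectin by ELISA; gain- or loss-of-signal fitted bidirectionally vs DMSO baseline.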
# [13] = read-out: Interleukin-1 alpha (IL1a), IL1A (gene 3552); assay: BSK_BE3C_IL1a: BioMAP Diversity Plus: BE3C Assay for Interleukin-1 alpha (IL1a) Biomarker Activity (AID 2283016; active = hit-call score of the fitted dose curve at least 0.9, where 1 is the maximum; inactive = score below 0.9); settings: primary human bronchial epithelial cells; actives raise or lower the signal
# In short: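 Human primary bronchial epithelial cells (BE3C system) were dosed with compound and IL-1a measured by ELISA 24 h later. Activity was fitted bidirectionally against DMSO baseline; cytotoxicity was tracked in parallel cultures by SRB total-protein staining.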
# [14] = read-out: Plasminogen activator inhibitor-1 (PAI1), SERPINE1 (gene 5054); assay: BSK_BE3C_PAI1: BioMAP Diversity Plus: BE3C Assay for Plasminogen activator inhibitor-1 (PAI1) Biomarker Activity (AID 2283037; active = hit-call score of the fitted dose curve at least 0.9, where 1 is the maximum; inactive = score below 0.9); settings: primary human bronchial epithelial cells; actives raise or lower the signal
# In short: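 Human primary bronchial epithelial cells were exposed to chemical for 24 h, then PAI-1 was quantified by ELISA. Activity was fitted bidirectionally relative to the DMSO negative control baseline.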
# [15] = BSK_LPS_PGE2: BioMAP Diversity Plus: LPS Assay for Prostaglandin E2 (PGE2) Biomarker Activity (AID 2283082; active = hit-call score of the fitted dose curve at least 0.9, where 1 is the maximum; inactive = score below 0.9;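 as to AC50: secreted prostaglandin E2 measured by ELISA in LPS-stimulated co-culture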); settings: primary human HUVEC with PBMC; actives raise or lower the signal
# In short: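 HUVEC plus PBMC co-culture stimulated with LPS; secreted PGE2 quantified by ELISA 24 h after chemical dosing. Activity fitted bidirectionally against DMSO as negative control and baseline; parallel SRB total-protein staining served as cytotoxicity check.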
# [16] = molecular target: Retinoic acid receptor RXR-alpha (Homo sapiens) (UniProt P19793); assay: OT_NURR1_NURR1RXRa_0480: Odyssey Thera (OT) 8-hour HEK293T Protein Complementation Assay for Nurr1/retinoid X receptor (RXR) (AID 2283385)
# In short: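 HEK293T cells expressing Nurr1 and RXRα fused to reporter fragments were dosed with compound for 8 hours. Complex formation was read as fluorescence intensity and analysed as gain of signal against DMSO as baseline.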
# [17] = molecular target: Peroxisome proliferator-activated receptor gamma (Homo sapiens) (UniProt P37231); assay: OT_PPARg_PPARgSRC1_1440: Odyssey Thera (OT) 24-hour Protein-Complementation Assay for Peroxisome Proliferator-activated Receptor Gamma/ SRC-1 Co-activator (AID 2283388);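 also: nuclear to cytoplasmic ratio of reconstituted Venus YFP fluorescence in fixed imaged cells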
# Peroxisome proliferator-activated receptor gamma (Homo sapiens), sequence (P37231 whole entry, looked up, the tested form may be a part): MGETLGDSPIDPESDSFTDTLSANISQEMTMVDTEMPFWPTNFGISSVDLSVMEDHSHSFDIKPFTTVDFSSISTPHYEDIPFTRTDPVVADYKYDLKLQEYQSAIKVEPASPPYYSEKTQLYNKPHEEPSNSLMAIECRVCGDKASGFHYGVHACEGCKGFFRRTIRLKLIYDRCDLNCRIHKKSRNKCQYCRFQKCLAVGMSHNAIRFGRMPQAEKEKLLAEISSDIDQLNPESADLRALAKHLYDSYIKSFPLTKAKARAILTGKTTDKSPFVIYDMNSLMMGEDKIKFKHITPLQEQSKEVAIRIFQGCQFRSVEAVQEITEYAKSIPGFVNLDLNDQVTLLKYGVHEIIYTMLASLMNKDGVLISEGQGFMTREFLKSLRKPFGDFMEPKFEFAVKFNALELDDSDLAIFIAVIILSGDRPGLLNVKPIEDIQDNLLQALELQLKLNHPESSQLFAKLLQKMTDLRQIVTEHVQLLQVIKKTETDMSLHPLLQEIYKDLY
# In short: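 Readout: nuclear-to-cytoplasmic 488 nm fluorescence ratio, ≥350 cells per image, 8 images per well, after 24 h compound exposure of HEK293T expressing PPARg/SRC-1 split-YFP fusions. Activity fitted in positive direction against DMSO.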
# [18] = ACEA_AR_agonist_AUC_viability: ACEA Biosciences xCELLigence Real-Time Cell Analysis on Androgen Receptor Agonism for Viability (AID 2283775);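 as to AC50: viability read 80 hours after compound addition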
# In short: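 Read-out is area under the impedance curve at 80 h post-dose in 22Rv1 cells, with DMSO as baseline and signal loss taken as reduced viability. Compounds ran in duplicate from 100 uM final.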
# [19] = CCTE_Harrill_HTTr_Viability_MCF7: CCTE's 6-hour Cell Viability Assessment for the High-Throughput Transcriptomics (HTTr) Platform, in MCF-7 cells cultured in DMEM + 10% fetal bovine serum, Harrill Lab (AID 2284010; active = hit-call score of the fitted dose curve at least 0.9, where 1 is the maximum; inactive = score below 0.9)
# In short: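 Membrane integrity was scored by high-content imaging of propidium iodide dye exclusion after a 6 h exposure across an eight-point dilution series. Data were fitted bidirectionally relative to DMSO as negative control and baseline.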
# [20] = CCTE_Harrill_HTTr_CellCount_MCF7: CCTE's Cell Proliferation Assessment for the High-Throughput Transcriptomics (HTTr) Platform, Harrill Lab (AID 2284012);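 also: cells exposed to compound for six hours; intended direction is loss of nuclei count meaning fewer cells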
# In short: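 MCF-7 cells were exposed for 6 h to an eight-point dilution series; Hoechst-labeled nuclei were counted by high content imaging. Curves were fitted bidirectionally against DMSO as negative control and baseline, with signal loss indicating reduced cell count.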
# E-selectin (Homo sapiens), sequence (P16581 whole entry, looked up): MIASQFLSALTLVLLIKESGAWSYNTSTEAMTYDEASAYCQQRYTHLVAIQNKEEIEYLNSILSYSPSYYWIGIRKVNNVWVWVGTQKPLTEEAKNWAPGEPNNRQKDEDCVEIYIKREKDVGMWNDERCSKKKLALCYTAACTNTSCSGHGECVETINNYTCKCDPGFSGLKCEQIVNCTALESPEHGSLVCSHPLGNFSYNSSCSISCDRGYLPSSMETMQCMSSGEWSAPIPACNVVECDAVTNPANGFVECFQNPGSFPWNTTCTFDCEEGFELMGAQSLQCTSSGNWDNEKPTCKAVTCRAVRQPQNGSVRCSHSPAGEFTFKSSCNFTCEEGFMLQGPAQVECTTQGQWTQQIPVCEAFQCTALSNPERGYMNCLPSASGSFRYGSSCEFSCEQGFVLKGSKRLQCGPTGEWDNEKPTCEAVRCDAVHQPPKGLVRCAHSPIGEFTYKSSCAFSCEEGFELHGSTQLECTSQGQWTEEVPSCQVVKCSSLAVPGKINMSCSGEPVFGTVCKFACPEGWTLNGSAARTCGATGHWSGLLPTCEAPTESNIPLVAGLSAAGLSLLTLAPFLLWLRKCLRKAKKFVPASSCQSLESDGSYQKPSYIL
smiles,measurement,setting,value
CCC1CCC(=O)O1 (stereo not given),outcome,[1],inactive
same,outcome,[2],inactive
same,outcome,[3],inactive
same,outcome,[4],inactive
O=[N+]([O-])c1cc([N+](=O)[O-])c2ccccc2c1,outcome,[5],inactive
same,outcome,[1],inactive
O=[N+]([O-])C=Cc1ccccc1,outcome,[5],inactive
same,AC50,[6],4.68 µM (active)
same,AC50,[7],5.53 µM (active)
same,AC50,[8],6.25 µM (active)
same,AC50,[9],9.12 µM (active)
same,AC50,[10],7.32 µM (active)
same,AC50,[11],1.37 µM (active)
same,outcome,[1],inactive
same,AC50,[12],6.94 µM (active)
same,AC50,[13],2.28 µM (active)
same,outcome,[14],inactive
same,AC50,[15],5.81 µM (active)
ClC1=C(Cl)[C@]2(Cl)[C@@H]3[C@@H](Cl)[C@H](Cl)C[C@@H]3[C@@]1(Cl)C2(Cl)Cl,outcome,[5],inactive
same,outcome,[1],inactive
CC(=O)c1cc2c(cc1C)C(C)(C)C(C)CC2(C)C (stereo not given),AC50,[2],5.28 µM (active)
same,AC50,[16],82.1 µM (active)
same,outcome,[3],inactive
same,outcome,[17],inactive
same,outcome,[18],inactive
same,outcome,[4],inactive
same,outcome,[19],inactive
same,outcome,[20],inactive
C=C(Cl)Cl,outcome,[5],inactive
COC(=O)COc1ccc(Cl)cc1Cl,outcome,[5],inactive
O=c1c2ccccc2c(=O)c2c1cc(Cl)c1[nH]c3c([nH]c12)c(Cl)cc1c(=O)c2ccccc2c(=O)c13,outcome,[5],inactive
same,AC50,[6],15.8 µM (active)
same,outcome,[7],inactive
same,outcome,[8],inactive
same,AC50,[9],24.8 µM (active)
same,outcome,[10],inactive
same,outcome,[11],inactive
same,AC50,[1],138 µM (active)
same,outcome,[12],inactive
same,outcome,[13],inactive
same,outcome,[14],inactive
same,outcome,[15],inactive
Nc1ccccc1,outcome,[16],inactive
same,outcome,[3],inactive
same,outcome,[17],inactive
same,outcome,[18],inactive
same,outcome,[4],inactive
same,outcome,[19],inactive
same,outcome,[20],inactive
N#CCCCCC#N,outcome,[6],inactive
same,outcome,[7],inactive
same,outcome,[8],inactive
same,outcome,[9],inactive
same,outcome,[10],inactive
same,outcome,[11],inactive
same,outcome,[12],inactive
same,outcome,[13],inactive
same,outcome,[14],inactive
same,outcome,[15],inactive
same,outcome,[16],inactive
same,outcome,[17],inactive
same,outcome,[4],inactive
same,outcome,[19],inactive
same,outcome,[20],inactive
CCCCCCCCCCCCCCCC[N+](C)(C)C,outcome,[1],inactive
same,outcome,[2],inactive
same,outcome,[17],inactive
same,AC50,[18],5.58 µM (active)
same,AC50,[4],6.1 µM (active)
C=CC(=O)OCCO,outcome,[2],inactive
same,outcome,[18],inactive
same,outcome,[4],inactive
O=C1C(Cl)=C(Cl)C(=O)C(Cl)=C1Cl,outcome,[5],inactive
same,AC50,[6],7 µM (active)
same,AC50,[7],9.52 µM (active)
same,AC50,[8],11.9 µM (active)
same,AC50,[9],15 µM (active)
same,AC50,[10],25.4 µM (active)
same,AC50,[11],5.26 µM (active)
same,AC50,[12],10.3 µM (active)
same,AC50,[13],30.5 µM (active)
same,AC50,[14],20 µM (active)
same,outcome,[15],inactive
same,outcome,[20],inactive
Cl/C=C\CCl,outcome,[19],inactive
same,outcome,[20],inactive
CC(O)CN(CC(C)O)CC(C)O (stereo not given),outcome,[16],inactive
same,outcome,[3],inactive
same,outcome,[18],inactive
CC(=O)/C=C/c1ccccc1,outcome,[6],inactive
same,outcome,[7],inactive
same,AC50,[8],20 µM (active)
same,outcome,[9],inactive
same,outcome,[10],inactive
same,AC50,[11],23.2 µM (active)
same,outcome,[1],inactive
same,outcome,[12],inactive
same,outcome,[13],inactive
same,outcome,[14],inactive
same,outcome,[15],inactive
c1cc(OCC2CO2)ccc1Cc1ccc(OCC2CO2)cc1 (stereo not given),outcome,[1],inactive
same,outcome,[19],inactive
same,outcome,[20],inactive
CN(C)CCC#N,outcome,[19],inactive
CC(C)c1ccc(O)cc1,outcome,[5],inactive
same,AC50,[2],57.9 µM (active)
same,outcome,[3],inactive
same,outcome,[17],inactive
same,outcome,[18],inactive
same,outcome,[4],inactive
CCOC(=O)C1OC1(C)c1ccccc1 (stereo not given),outcome,[2],inactive
same,outcome,[16],inactive
same,outcome,[3],inactive
same,outcome,[17],inactive
same,outcome,[18],inactive
